Laboratory results from PubChem BioAssay AID504465 (National Center for Advancing Translational Sciences (NCATS), 2011).
About 210 (10%) of roughly 2,100 compounds were called active. Roughly 53% stayed inconclusive and do not appear here. This is one part of the list. A number with no mark means an inactive call. Calls come from the whole dose curve; as a rule, active = well fitted inhibition curve with a large enough effect; inconclusive = small, poorly fitted or top-dose-only effect, or effect the other way; inactive = no such curve, though single readings can be large or run the other way.

Experiment: IN Cell qHTS Assay for Inhibitors of the mTORC1 Signaling Pathway in MEF (Tsc2-/-, p53-/-) Cells: Sytravon; note: nearly all actives have a fitted effect of over 60% in size;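 for activity, negative = inhibition: plate controls were DMSO wells for no effect and 7.5 nM rapamycin full pathway inhibition for full effect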
Conditions: phospho-rpS6 immunofluorescence, 24 h; series mostly up to 38.3 µM; activity, negative = inhibition: at the top concentration
In short: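 Tsc2-/-, p53-/- MEFs (empty-vector) treated with compound 24 h at 37 degree Celsius, then fixed and stained for phospho-rpS6 Ser235/236 (Alexa-488) plus Hoechst. Reported as % positive cells, thresholds set against 7.5 nM rapamycin and DMSO wells.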
Potency is the fitted concentration of half-maximal effect.

| Compound | activity, negative = inhibition [%] | Potency |
| --- | --- | --- |
| O=C(Nc1nnc(SCc2cc(=O)c3ccccc3[nH]2)s1)c1ccccc1 | -6.25 |  |
| CCOC(=O)c1c(C)oc2ncnc(N3CCN(c4cccc(Cl)c4)CC3)c12 | -8.26 |  |
| COc1ccc(C)cc1NC(=O)c1cc(S(=O)(=O)NC2CCCCCC2)ccc1F | 6.25 |  |
| Cc1ccc(S(=O)(=O)C2(C(=O)Nc3ccc(C(C)C)cc3)CC2)cc1 | 23.2 |  |
| COc1ccc(OC)c(Nc2ncnc3c2cnn3-c2cccc(Cl)c2)c1 | 6.25 |  |
| COc1cccc(NS(=O)(=O)c2ccc3c(c2)CCCN3C(=O)C2CCC2)c1 | -3.21 |  |
| CC(=O)c1cccc(NS(=O)(=O)c2ccc3[nH]c4c(c3c2)CCCCC4)c1 | 1.08 |  |
| COc1ccc(CCCc2nnc(SCC(=O)Nc3cccc(F)c3C)o2)cc1 | -25.4 |  |
| COc1ccc(-c2nc3cc(NC(=O)Cc4ccc(Cl)cc4)ccc3o2)cc1OC |  | 3.29 µM (active) |
| Cc1cccc(NC(=O)c2nc(S(C)(=O)=O)ncc2Cl)c1 |  | 2.61 µM (active) |
| CCCCN1C(=O)C(O)(c2c[nH]c3ccccc23)c2cc(Br)ccc21 (centres undefined) | -6.22 |  |
| COc1ccccc1Oc1nc2c(C)cccn2c(=O)c1/C=C(\C#N)c1nc2ccccc2[nH]1 | 21 |  |
| CC1CCN(C(=O)CN2c3ccc(C(C)C)cc3-c3ccccc3S2(=O)=O)CC1 | -27 |  |
| Cc1c(C(=O)Nc2cccc(F)c2)oc2c1-c1nn(Cc3c(F)cccc3Cl)cc1CC2 | -85.4 |  |
| Cc1ccccc1C(=O)Nc1cccc(OCc2cc(=O)n3cccc(C)c3n2)c1 | -3.41 |  |
| CC1CCCCN1CC(=O)N1CCCc2c1c(=O)oc1ccc(OCc3ccccc3)cc21 (centres undefined) |  | 13.1 µM (active) |
| CCCCN(CCCC)CCCNC(=O)c1cc(-c2ccc(Cl)s2)nc2ccccc12 | 25.2 |  |
| Cc1ccc(/C=C(\C#N)C(=O)Nc2ccc(Br)cc2)o1 | -12.4 |  |
| COc1cc(/C=C/c2nc(C#N)c(N3CCCCCC3)o2)cc(OC)c1OC | -24.2 |  |
| Cc1ccccc1CN1C(=O)C(O)(CC(=O)c2ccccc2)c2cc(Cl)ccc21 (centres undefined) | -20.8 |  |
| CCc1c(C)nc2nncn2c1NCc1ccc(Cl)cc1 | -7.07 |  |
| CCc1nnc(NC(=O)c2nc(S(=O)(=O)Cc3cccc(C)c3)ncc2Cl)s1 |  | 9.27 µM (active) |

| Compound | activity, negative = inhibition [%] | Potency |
| --- | --- | --- |
| CC(C)COc1ccc(C(=O)NCC2(N3CCN(C)CC3)CCCCC2)cc1 |  | 16.5 µM (active) |
| Cc1ccccc1Nc1c(-c2cccc(N(C)C)c2)nc2ccc(Br)cn12 | 24.1 |  |
| COc1ccc(OC)c(NC(=O)c2nc(S(=O)(=O)Cc3ccc(F)cc3)ncc2Cl)c1 |  | 2.33 µM (active) |
| COc1cccc(-c2noc(CCCC(=O)NCc3ccco3)n2)c1 | -11.3 |  |
| CCCS(=O)(=O)c1ncc(Cl)c(C(=O)Nc2c(C(=O)Nc3ccccc3)oc3ccccc23)n1 |  | 2.07 µM (active) |
| CC(C)CN(CC(C)C)c1nnc(NC(=O)Nc2cccc(C(F)(F)F)c2)s1 | 2.09 |  |
| Cc1ccc(C)c(CN2CCC(CNC(=O)c3cc4ccc5cccnc5c4[nH]3)CC2)c1 | -15.8 |  |
| Cc1nnc(NC(=O)CSCc2cc(=O)c3ccccc3[nH]2)s1 | 14.3 |  |
| C=CCc1cccc2cc(-c3nc4ccc(C)cc4[nH]3)c(=O)oc12 | -4.54 |  |
| CCOC(=O)c1c(NC(=O)c2ccc(S(=O)(=O)N3CCC(C)CC3)cc2)sc2c1CCN(CC)C2 | 6.25 |  |
| CCOC(=O)c1cc(-c2ccc(C)cc2)n(CC(=O)Nc2ccccc2F)c1C |  | 14.7 µM (active) |
| COc1ccc2c(c1)CC(C(=O)Nc1cc(Cl)ccc1C)CO2 (centres undefined) | -4.95 |  |
| COc1ccc(OCc2nc3c4c(-c5ccccc5)c(-c5ccccc5)oc4ncn3n2)cc1 |  | 4.14 µM (active) |
| CCCCN1C(C(=O)c2ccccc2)=C(OC(C)=O)c2ccccc2S1(=O)=O | -15.5 |  |
| COc1ccc(-c2nn(C)c3sc(C(=O)Nc4cccc(F)c4)cc23)cc1OC | 0 |  |
| O=C(Nc1ccc(C(F)(F)F)cc1)c1cc(S(=O)(=O)NC2CCCCC2)ccc1F | 6.25 |  |
| CSc1cccc(Nc2cc(C(=O)NCCCN(Cc3ccccc3)C(C)C)c3ccccc3n2)c1 | 0 |  |
| COc1cccc(-n2c(SCc3cccc(C)c3)nc3c([nH]c4ccccc43)c2=O)c1 | -10.7 |  |
| O=C1c2[nH]nc(-c3ccccc3O)c2C(c2ccc(Cl)cc2)N1Cc1ccco1 (centres undefined) | -21.5 |  |
| COc1ccccc1Nc1nn2c(=O)c3ccc(C(=O)NCCc4ccccc4)cc3nc2s1 | -11.5 |  |
| CCN1CCN(c2cc(C)c3cc(NC(=O)c4cc(Cl)ccc4OC)ccc3n2)CC1 |  | 2.93 µM (active) |
| Cc1nn(C)c2c1c(C(F)(F)F)cc(=O)n2CC(=O)N1CCC(C)CC1 | -0.547 |  |

| Compound | activity, negative = inhibition [%] | Potency |
| --- | --- | --- |
| Cc1ccc(-c2nc3ncccc3o2)cc1NC(=O)COc1ccc(C(C)C)cc1 | -20.9 |  |
| Cc1ccc(OCC(=O)NCC2(N3CCN(C)CC3)CCCCC2)cc1C | -20.2 |  |
| CCc1ccc(NC(=O)c2cc(S(=O)(=O)NC3CCCC3)ccc2F)cc1 | 6.25 |  |
| O=S(=O)(c1ccccc1)c1nc(-c2cccs2)oc1SCc1ccccc1F | -2.37 |  |
| COc1ccc(OC)c(NS(=O)(=O)c2ccc3c(c2)C(C)(C)C(=O)N3C)c1 | -4.35 |  |
| CCCOc1ccc(CNC(=O)CCCn2nc(C)c3sc4ccccc4c3c2=O)cc1 | -12.9 |  |
| N#Cc1ccc(-c2cccs2)nc1SCC(=O)Nc1cccc(C(F)(F)F)c1 | -23.9 |  |
| Cc1cccc(N2CCN(C(=O)Cn3c(=O)c4cccn4c4ccc(F)cc43)CC2C)c1 (centres undefined) | -19.3 |  |
| CCN(CC)CCNC(=O)c1ccc(-n2c(-c3ccccc3)cc3c2CCCC3)cc1 | -15.2 |  |
| COc1ccc(NC(=O)c2nc(S(=O)(=O)Cc3ccc(C)cc3)ncc2Cl)cc1 |  | 2.61 µM (active) |
| CCOC(=O)c1ccccc1Nc1cc(C)nc2nc(-c3ccco3)nn12 | -9.33 |  |
| COc1ccc(-c2nc3cc(C(C)C)ccc3o2)cc1NC(=O)c1ccccc1[N+](=O)[O-] | -22.3 |  |
| Cc1ccc(NC(=O)c2c(C)oc3ccc(O)c(CN4CCCCC4)c23)c(C)c1 | -4.63 |  |
| COc1cc(C2CC(=O)Nc3cc4c(cc32)OCCO4)cc(OC)c1O (centres undefined) | 5.26 |  |
| COc1ccc(-c2cc(NCc3ccc(C)cc3)n3cnnc3n2)cc1 | -18.2 |  |
| COc1ccccc1CCNC(=O)C(=O)NCC(c1cccnc1)N1CCN(c2ccccc2)CC1 (centres undefined) | -1.98 |  |
| COc1cccc(-c2ccc3c(N)c(C(=O)c4ccc(Cl)cc4)sc3n2)c1 |  | 10.4 µM (active) |
| CCS(=O)(=O)c1ncc(Cl)c(C(=O)Nc2ccc(S(=O)(=O)N(C)c3ccccc3)cc2)n1 |  | 0.927 µM (active) |
| CC(C)Oc1ccc(CNC(=O)CCn2c(=O)c3cccn3c3ccc(F)cc32)cc1 | -9.57 |  |
| CCCNC(=O)c1ccc2c(c1)N=C(CCC)c1ccccc1S2 | -25.5 |  |
